From PubChem BioAssay AID2315 (National Center for Advancing Translational Sciences (NCATS), 2010)
In all, about 290,000 compounds went through this assay and about 27,000 (9.3%) were called active. Many of the other results were omitted from the sample, so actives are more common in it than they were. Unmarked numbers belong to inactive results. Cut-off read from the data, not from the text of the source: active = inhibition mostly above about 28% (no sharp cut-off); inactive = mostly below about 43%. Where a SMILES comes first, the peptide text is derived from it. The star is where a group is joined. OPac = O=C(CO*)c1ccccc1; Bz = O=C(c1ccccc1)*

assay: A qHTS for Small Molecule Inhibitors of Shiga Toxin; conditions: Vero cells, Shiga toxin protein synthesis inhibition reporter; at 38.7 µM, stronger effect = higher value; note: 0% is about no effect

| SMILES | inhibition |
| --- | --- |
| COC1=C/C(=C/c2c(N)n3nc(CC(=O)N4CCOCC4)sc3nc2=O)C=CC1=O | -2.63% |
| Cc1ccccc1CSc1nnc(-c2ccccn2)n1N | 62.4% (active) |
| COC(=O)c1ccc(NC(=O)CSc2nnc(C3CC3)n2C)cc1 | 17.5% |
| COc1ccc(/C=C/C(=O)Nc2ccc(C)cc2)cc1S(=O)(=O)N1CCOCC1 | 20.7% |
| COc1ccc(C(=O)NNC(=S)NC(=O)c2ccccc2)cc1 | 31.4% |
| CC/C(=N\NC(=O)c1c(C)nc2ccccn12)c1ccc(Cl)cc1 | -1.53% |
| Cc1ccc2c(cnn2C(=O)CCC(=O)NC2CCCC2)c1 | 1.95% |
| CN(Cc1ccccn1)Cc1nc(-c2ccc(Cl)cc2)no1 | 31.7% |
| Cc1nc2ccccc2c(=O)n1-c1ccc(Cl)cc1Cl | -14.3% |
| CCC(=O)Nc1nc(C)c(C(=O)Nc2cccc(Cl)c2)s1 | 12.8% |
| O=C(CNC(=O)c1ccccc1)NCC(=O)OCC(=O)c1ccccc1 (Bz-Gly-Gly-OPac) | -5.66% |
| CCn1nccc1C(=O)Nc1ccc(S(=O)(=O)NC23CC4CC(CC(C4)C2)C3)cc1 | -9.86% |
| CC(NC(=O)COc1ccc(-c2ccccc2)cc1)C1CCCO1 (configuration not stated) | 12% |
| O=C(NCCc1ccccc1)Oc1ccc(Cl)cc1 | 62.7% (active) |
| Cc1ccc2c(N)c(C(=O)c3ccccc3)sc2n1 | 87.1% (active) |
| O=C(OC1CCOC1=O)c1ccc(-c2nc3ccccc3s2)s1 (configuration not stated) | 38.6% (active) |
| COc1cccc(/C=C2\C=C(c3ccc(C)cc3)OC2=O)c1OC(C)=O | 11.6% |
| COc1ccc(/C=N/Nc2ccccc2C(=O)O)cc1 | 31.8% (active) |
| CCC(=O)N(CCc1ccccc1)Cc1cc2cc(C)ccc2[nH]c1=O | -0.364% |
| COc1ccc(-c2nc(N)ncc2-c2ccc(Cl)cc2)c(O)c1 | 8.54% |
| CCN(CC)c1ccc2c(Nc3ccccc3)c(C=O)c(=O)oc2c1 | 29.5% |

| SMILES | inhibition |
| --- | --- |
| CCN(CC)/[N+]([O-])=N/Oc1cc(O/[N+]([O-])=N/N2CCCC2CO)c([N+](=O)[O-])cc1[N+](=O)[O-] (configuration not stated) | -5.78% |
| Cc1c(NC(=O)c2cccnc2)c(=O)n(-c2ccccc2)n1C | 12.2% |
| O=C(Nc1cccc(CCc2ccccn2)c1)c1ccc(Cl)cc1 | 22.8% |
| O=C(Nc1nnc(C2CC2)s1)C1=NN(C2CCS(=O)(=O)C2)C(=O)CC1 (configuration not stated) | -18% |
| CC(=O)c1ccc(NC(=O)c2ccc3c(Cl)c4c(nc3c2)CCCC4)cc1 | -8.45% |
| O=C(Nc1ccncc1)c1cc2ccccc2o1 | 57.4% (active) |
| CC(C)n1c(=O)c(C=Nc2ccc(Br)cc2)c(O)n(Cc2ccco2)c1=O | -2% |
| Cc1ccc(NC(=S)NCCN2CCOCC2)cc1 | -3.76% |
| CCOC(=O)N1CCN(C(=O)c2ccc3c(c2)N(Cc2ccc(C)cc2)CCS3)CC1 | -7.18% |
| CCOC(=O)Cn1c(O)c(N=NC(=O)CNC(=O)Cc2ccccc2)c2ccccc21 | 13.1% |
| O=C(Cn1ncc2c3ccccc3n(Cc3ccccc3)c2c1=O)NCc1ccccn1 | 16.1% |
| Cc1cccc(C)c1NC(=O)C(Cl)C(=O)c1ccccc1 (configuration not stated) | -15.6% |
| COc1ccc(/C=N/NC(=O)c2ccncc2)cc1CN1CCCc2ccccc21 | -1.95% |
| CCc1nn(CCCC(=O)NCc2ccc(C)cc2)c(=O)c2cc3occc3n12 | 18.7% |
| COCCN(C(=O)CCC(=O)Nc1nccs1)C(C(=O)NCCC(C)C)c1ccc(F)cc1 (configuration not stated) | -13.9% |
| CCc1nnc(NS(=O)(=O)c2ccc(NC(=S)NC(=O)c3cccs3)cc2)s1 | -15.7% |
| Cc1nnc2n1N=C(c1ccccc1)CS2 | -5.72% |
| Cc1ccc2nc(-c3ccc(NC(=O)CN(C)S(=O)(=O)c4ccccc4)cc3)sc2c1 | 84.9% (active) |
| CCCOC(=O)c1[nH]c2c(c1C)C(=O)CC(c1cccs1)C2 (configuration not stated) | -12.4% |
| COc1ccc(N(C)S(=O)(=O)c2ccc3c(c2)CC(C)N3C(=O)C2CC2)c(OC)c1 (configuration not stated) | 14.9% |
| COc1ccccc1CNS(=O)(=O)c1ccc2c(c1)NC(=O)CS2 | 17.1% |

| SMILES | inhibition |
| --- | --- |
| Cc1nc2sc3c(c2c(=O)n1NC(=O)CCl)CCCC3 | -6.21% |
| CCN(CC)c1ccc(C(=O)OCC(=O)c2ccco2)cc1 | 46.8% |
| CN1CCN(CCCCOc2cccc3ccccc23)CC1 | 29.7% |
| COc1ccc(C(CNCC(=O)Nc2ccccc2F)N(C)C)cc1 (configuration not stated) | 7.34% |
| CCn1nnnc1SCC(=O)Nc1ccc(N(C)C)cc1 | 44.2% (active) |
| NC(=O)C(Cc1ccccc1)NC(=O)C12CC3CC(CC(C3)C1)C2 (configuration not stated) | -10.9% |
| Cc1ccc2nc3c(cc(C(=O)NCCc4ccccc4)c(=N)n3CC3CCCO3)c(=O)n2c1 (configuration not stated) | -3.67% |
| Cc1c(C(=O)NCC2CCCO2)sc2nc(-c3ccccc3)cn12 (configuration not stated) | 93% (active) |
| O=C(Oc1ccc(C(=S)N2CCOCC2)cc1)c1ccc(F)cc1 | -4.36% |
| COc1ccc(-c2csc(NC(=O)COC(=O)c3ccc(Br)o3)n2)cc1 | 92.3% (active) |
| Cc1nn(CCCC(=O)NCc2ccccc2Cl)c(=O)c2nccn12 | -3.9% |
| COc1ccc(Nc2ncnc3sc(C)cc23)cc1 | 56.1% (active) |
| O=C(c1cccs1)N(C(=O)c1cccs1)c1ccccn1 | 39.7% |
| CCC(=O)N1CCN(c2ccccc2NC(=O)COc2cccc(C)c2C)CC1 | -4.98% |
| O=C(Nc1cccc([N+](=O)[O-])c1)Nc1ccc(Cl)cn1 | 0.898% |
| O=C(COC(=O)c1cc2c(s1)CCCC2)NCc1ccccc1Cl | 7.81% |
| COc1ccccc1C1C(C(N)=O)=C(C)Nc2nc(CCCO)nn21 (configuration not stated) | -12.2% |
| CC(=O)Oc1ccc(-c2cccc(C(=O)N3CCCCC3)c2)cc1 | 37.3% |
| O=S(=O)(Nc1ccccc1)c1ccc(NS(=O)(=O)c2cccs2)cc1 | -2.44% |
| Cc1ccc2[nH]cc(CCCN3C(=O)c4ccccc4C3=O)c2c1 | 1.09% |
